From PubChem BioAssay AID889 (National Center for Advancing Translational Sciences (NCATS), 2007)
Hit rate of the full screen: of about 75,000 compounds, about 15 (0.02%) were called active. Inconclusive results (about 3%) are left out. The sample holds actives, similar compounds and a random draw of the others, so the mix is not that of the screen. Calls follow the shape of the dose curve; as a rule, active = well fitted inhibition curve with a large enough effect in the main read-out, with a control signal flat (not every such curve was filed as active); inconclusive = small, poorly fitted or top-dose-only effect, or a change in a side signal; inactive = flat fitted curve, though single readings scatter.

The molecules below were run against Caspase-7 (Homo sapiens) (UniProt P55210) (assay: qHTS Assay for Allosteric/Competitive Inhibitors of Caspase-7). Conditions: recombinant caspase-7, Ac-DEVD-AFC fluorescence rate; series mostly up to 57.5 µM; activity change, negative = inhibition: at the top concentration.
Sequence of Caspase-7 (Homo sapiens) (P55210 24-198 limits assumed): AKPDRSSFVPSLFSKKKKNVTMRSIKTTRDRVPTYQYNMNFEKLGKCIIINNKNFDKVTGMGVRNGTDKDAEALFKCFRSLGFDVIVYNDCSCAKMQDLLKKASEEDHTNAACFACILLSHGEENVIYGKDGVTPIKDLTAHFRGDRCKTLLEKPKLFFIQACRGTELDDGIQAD
Sequence of Caspase-7 (Homo sapiens) (P55210 207-303 limits assumed): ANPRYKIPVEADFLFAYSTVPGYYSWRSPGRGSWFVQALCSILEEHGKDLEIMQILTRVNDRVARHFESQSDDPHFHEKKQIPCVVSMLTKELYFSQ
Excerpt: NIH Molecular Libraries Screening Centers Network [MLSCN]
NIH Chemical Genomics Center [NCGC]
PI Name: Dr. James Wells,
Dr. Enrique Perez-Paya, Dr.Janice Williams, Dr. Dennis Wolan, a person
The caspases (Cysteine Aspartyl Protease) comprise a related family of 14 dimeric proteases that are critical mediators of apoptosis (programmed cell death) and inflammation. The caspases represent an important class of drug targets for stroke, ischemia, cancer and inflammatory diseases. […] One goal of this project was to identify compounds that act as allosteric inhibitors via stabilizing the procaspase form of the enzyme. Previous work in Well's laboratory has shown that such allosteric inhibitors can be identified and these act by binding at the dimer interface of enzyme (Hardy, Lam et al., 2004).
The biochemical assay was configured using purified caspase 7 at a high enzyme concentration to promote formation of the homodimers and thus facilitate the identification of allosteric inhibitors. The overall goal was to identify reversible inhibitors with better drug-like properties than the currently available set of aspartyl-containing peptidomimetics that covalently bind the active site. Caspase 7 was assayed using the profluorescent substrate Ac-DEVD-AFC. After initiation of the assay with substrate the plates were rapidly read using an automated robotic system (Kalypsys, Inc.) to maintain consistent timing. A kinetic mode of detection was used where the initial rate was collected (estimated final product formation was ~10%). Compounds were screened as a concentration-titration series that ranged from 57 uM to 0.7 nM. Below is the protocol used for caspase 7.
NCGC Assay Protocol Summary:
Caspase 7 was prepared in buffer (50 mM HEPES pH 7.5, 50 mM KCl, 200 mM NaCl, 10 mM DTT, 0.1% CHAPS) at a concentration of 66.6 nM and 3 uL was dispensed to all wells using black solid Kalypsys 1536-well plates. 20 nL of DMSO containing compounds was added using a pin-tool (Kalypsys Inc.) to columns 5-48. Then 20 nL of DMSO solution from a control plate was added to columns 1-4. Controls were: Column 1, 16 point titration with each concentration in duplicate (1:1 dilutions in DMSO; final starting concentration was 57 uM) of the caspase 7 inhibitor Ac-DEVD-CHO (Alexis Biochemicals); Column 2, a 16 point titration with each concentration in duplicate of the free AFC fluorophore prepared in DMSO (Alexis Biochemicals), final starting was 40 uM; Column 3 neutral (DMSO only) control; Column 4: DMSO alone, to serve as a negative control (no substrate was added). Then 1 uL of 20 uM the substrate Ac-DEVD-AFC (Alexis Biochemicals) prepared in the same buffer was dispensed to all wells except columns 2 and 4 and the plates were immediately transferred (< 1 min) to the Viewlux. The plates were then exposed using 405 nm excitation/520 nm emission filters for 4 sec and read at 20 sec intervals for 3 min. Final enzyme concentration was 50 nM and the final substrate concentration was 5 uM.
Concentration-response curves were fitted to the data calculated from slope of the linear regression of fluorescent intensity versus time (the rate). The concentration-effect curves were then classified based on curve quality (r2), response magnitude and degree of measured activity. […] Inconclusive compounds had appreciable concentration-dependent effects on both the measured rate and the interpolated basal fluorescence intensity at the start of the reaction but where the basal fluorescent intensity was marginal (e.g. < 10-fold). Inconclusive compounds also encompass highly fluorescent compounds (>100-fold increases in fluorescent intensities values relative to controls) where artificial concentration-dependent decreases in the rate occurred at high compound concentrations due to fluorescent interferences.
Keywords: Caspase 7, proteases, profluorescent, MLSMR, MLSCN, NIH Roadmap, qHTS, NCGC
Also: % of control where 0% means no effect.

Activity change, negative = inhibition, inactive:
Cc1ccc(S(=O)(=O)NC(C)C(=O)Nc2ccccc2C(=O)N2CCCC2)cc1 (stereo not drawn) 0.252%
Cn1c(=S)c2[nH]c(SCCCc3ccccc3)nc2n(C)c1=O 0.0837% [at 11.5 µM]
CCC1=C(OC(=O)N(CC)CC)N2C(=O)OC(=NCC3CC3)[C@]2(C)[C@H]2C1=CC[C@H]1C(=O)N(CC(=O)OC)C(=O)[C@H]12 -3.1%
Fc1ccc(-c2nnc3sc(-c4ccc5c(c4)OCO5)nn23)cc1 -2.97%
Cn1c2c(c(=O)n(C)c1=O)C(c1ccc(O)cc1)Nc1ccccc1O2 (stereo not drawn) -0.743%
CCOC(=O)c1[nH]c2c(c1C)C(=O)CC(c1ccc(N(C)C)cc1)C2 (stereo not drawn) -4.88%
COc1ccc(NS(=O)(=O)c2ccc(NC(=O)C(C)(C(F)(F)F)C(F)(F)F)cc2)nn1 -1.99%
Cc1cc(C(=O)COC(=O)c2cccs2)c(C)n1-c1c(C)n(C)n(-c2ccccc2)c1=O 5.46%
COc1ccc2c3c1OC1CC(O)C=C[C@@]31CCN(C)C2 (stereo partly drawn) 0.921%
Cc1ccc(S(=O)(=O)C2(S(=O)(=O)c3ccc(C)cc3)CCCC2)cc1 5.15%
CCCN1C(=O)C(NS(=O)(=O)c2ccc(N)cc2)(C(F)(F)F)C(C(=O)OC)=C1C (stereo not drawn) 1.12%
CS(=O)(=O)c1ccc2nc(NC(=O)C3CCCCC3)sc2c1 -1.36%
CC(=O)OC1CCC2(O)CC1(C)CCC1C2CC1(C)C (stereo not drawn) 1.05%
CC(C)C(N)C(=O)OCCOCn1cnc2c(=O)[nH]c(N)nc21 (stereo not drawn) 0.177%
CC(C)(CSc1nncn1/N=C/c1ccco1)NS(=O)(=O)c1ccc(Cl)cc1 -1.02%
NC(=O)C1CCN(C(=O)c2ccc(C(F)(F)F)cc2)CC1 -0.1%
Cc1ccccc1CN1CCN(CC(=O)NCc2ccccn2)C1=O -3.4%
BrC1C(Br)C(Br)C(Br)C(Br)C1Br (stereo not drawn) -0.843%
CC(=O)N1CCC2(CCCN(c3ncccn3)C2)CC1 -0.0087%
CC1CCCCN1CCCNC(=O)c1ccc(-n2c(=O)c(=O)[nH]c3ccccc32)cc1 (stereo not drawn) -0.222%
CCCn1c(SCC(=O)Nc2cccc(C(=O)OCC)c2)nnc1-c1ccoc1C -2.89%
COC(=O)CC1C(C)(C)C(OC(C)=O)C2CC3=C4CC(=O)OC(c5ccoc5)[C@]4(C)CCC3[C@@]1(C)C2=O (stereo partly drawn) 0.157%
O=C1NS(=O)(=O)c2ccccc21 -0.547%
CC12CN3CC(C)(CN(C1)C3c1ccc(Cl)cc1Cl)C2=O (stereo not drawn) 1.96%
C[N+](C)(C)CCNC(=O)c1c(O)c2c([nH]c1=O)CCCC2 0.0221%
CCOC(=O)N1CCC(O)(c2cc(C)c(C)cc2C)CC1 0.455%
Cc1cc(C)cc(N(CC(=O)Nc2c(C)n(C)n(-c3ccccc3)c2=O)S(C)(=O)=O)c1 1.18%
COc1ccc(Cn2c(=O)sc3ccccc32)cc1OC 4.76%
CCOC(=O)N1CCN(C(=O)CSc2nnc(-c3c[nH]c4ccccc34)n2CCOC)CC1 -1.93%
CCN(CC)C(=O)CSc1nnc(-c2ccc(S(=O)(=O)NCc3ccccc3Cl)cc2)o1 6.38%
Cc1ccccc1NC(=O)c1cc(S(=O)(=O)N2CCOCC2)cs1 -0.15%
CCOC(=O)c1[nH]cnc1C(=O)NC1CCCCC1 -0.201%
Oc1cc(O)c2c(c1)OC(c1ccc(O)c(O)c1)C(O)C2 (stereo not drawn) -8.9%
CCOc1ccc(NS(=O)(=O)c2ccc(OCC(=O)NCCCOC)cc2)cc1 -0.0247%
COc1cccc(Cn2c(=O)c(C)nc3cnc(Oc4ccccc4)nc32)c1 -5.86%
CCOc1ccc(Cn2c(SCCCCC#N)nc3c2c(=O)n(C)c(=O)n3C)cc1OCC -1.76%
Cc1onc(-c2ccccc2Cl)c1C(=O)NCCn1ccc2ccccc21 -2.02%
CC1O[C@@H](Oc2c(-c3ccc(O)c(O)c3)oc3cc(O)cc(O)c3c2=O)C(O)C(O)C1O (stereo partly drawn) -0.198%
CCC1Oc2ccc(Cl)cc2N(CC(=O)O)C1=O (stereo not drawn) -0.283%
O=C(Cc1cccs1)N1CCCC(c2nc(-c3ccc(S(=O)(=O)N4CCCC4)cc3)no2)C1 (stereo not drawn) -4.24%
CN(C)CCc1c[nH]c2ccc(Cn3cncn3)cc12 0.22%
C=CCn1c(COc2ccccc2F)nnc1SCC(=O)N1CC(=O)Nc2ccccc21 -2.2%
O=NO
COC(=O)c1ccc(N(CC(=O)NC2CCCC2)C(=O)CNC(=O)c2ccco2)cc1 -1.2%
COc1ccc(C(=O)CSc2nccc(=O)[nH]2)cc1 -0.19%
COc1cc(OC)c(C(=O)Nc2ccc(N(C)C)cc2)cc1OC 0.862%
CC1CSc2nnc(CCc3ccccc3)n21 (stereo not drawn) -1.75%
O=c1c(O)c(-c2ccc(O)cc2)oc2ccccc12 -1.75%
CC(C)NS(=O)(=O)c1ccc(OCC(=O)Nc2ccc3c(c2)OCCO3)cc1 -0.453%
CCOC(=O)Cc1csc(NC(=O)CN(C)S(=O)(=O)c2ccc3c(c2)CCC(=O)N3)n1 -1.68%
CC1CCCC(NC(=O)CN2CCN(Cc3ccc(Cl)cc3)C2=O)C1C (stereo not drawn) -0.0034%
Cn1cccc1Cc1nnc(SCC(=O)NCc2ccc3c(c2)OCO3)n1CCc1ccccc1 -0.938%
Cn1c(Cc2csc(N)n2)nnc1SC/C=C/c1ccccc1 -17.5%
Cc1c(S(=O)(=O)O)oc2c1C(=O)C(=O)c1c-2ccc2c1CCCC2(C)C -0.0406%
COc1ccc(CCN=C2SCC(=O)N2C)cc1OC -1.75%
COc1ccc(-c2cc(C(=O)NC(C(=O)O)C(C)C)c(C)o2)cc1OC (stereo not drawn) 0.0406%
CCCCCCCCCc1ccc(OCCOCCOCCOCCOCCOCCOCCOCCOCCO)cc1 -6.3%
O=C(c1cccs1)N1CCN(Cc2ccc3c(c2)OCO3)CC1 1.48%
O=C(C1=C(O)C(=O)N(Cc2ccccc2)C1c1cccnc1)c1ccco1 (stereo not drawn) -0.988%
CCc1ccc(CCC(=O)Nc2ccc(S(N)(=O)=O)cc2)o1 0.82%
Cc1ccc(N(CC(O)CN2CCCC2)S(=O)(=O)c2ccccc2)cc1 (stereo not drawn) -0.0894%
CC(C)C1=CC2=CC[C@@H]3[C@](C)(CO)CCC[C@]3(C)C2CC1 (stereo partly drawn) -1.8%
O=C(CC1CCCCC1)Nc1c2c(nn1-c1ccc(F)cc1)CS(=O)(=O)C2 -1.72%
CCCN1[C@H](C(=O)OC)C[C@@]2(O)[C@@H](O)[C@@H](O)[C@@H](O)C[C@@H]12 -1.49%
O=C(Nc1cccc(Cl)c1)OCc1ccccn1 1.86%
CC1CCc2c(sc(NC(=O)c3ccc(Cn4cc(Br)cn4)o3)c2C(N)=O)C1 (stereo not drawn) -12.6%
COc1ccccc1N1CCN(C[C@@H]2CN3C(=O)N(C)c4ccccc4C3=N2)CC1 1.97%
COc1cccc(OCC(O)CN2CCN(CCO)CC2)c1 (stereo not drawn) 0.0001%
COc1ccc(N2C(=O)C3CCCN3C2c2cc(OC)c(OC)cc2OC)cc1 (stereo not drawn) -1.73%
CC1(C)OC2CC3C4CCC5=CC(=O)CCC5(C)C4(F)C(O)CC3(C)[C@]2(C(=O)CCl)O1 (stereo partly drawn) -0.0664%
O=C1CSC(c2cccc(F)c2)N1c1ccccc1F (stereo not drawn) 0.368%
FC(F)(F)c1ccc(CN2C[C@@H]3C(c4ccccc4)C4(c5ccccc5)CC3(C4)[C@H]2c2ccccc2)cc1 (stereo partly drawn) -0.934%
Cc1oc(C)c(C(=O)NCCCC(=O)O)c1C(=O)NCCCC(=O)O 0.635%
Clc1ccc(C=NC23CN4CN(CN(C4)C2)C3)cc1 0.219%
CCC(CC)C(=O)Nc1cc(C(=O)OC)cc(C(=O)OC)c1 0.195%
COc1cc(=O)[nH]c(=O)n1C(=O)Cc1ccccc1 -0.165%
CC(C)(O)CCC(O)[C@@](C)(O)C1CC[C@]2(O)C3=CC(=O)C4CC(O)C(O)C[C@]4(C)C3CC[C@]12C (stereo partly drawn) 2.51%
CCOC(=O)c1c(-n2cnnn2)sc(C)c1C 0.213%
CC(=O)OCC(=O)C1CCC2C3CCC4=CC(=O)CC[C@@]4(C)C3CC[C@]12C (stereo partly drawn) -2.96%
CCOC(=O)Cn1c(=O)oc2cc(S(=O)(=O)N(C)Cc3ccco3)ccc21 -0.862%
COC1[C@H](OC(N)=O)C(O)[C@H](Oc2ccc3c(O)c(NC(=O)c4ccc(O)c(CC=C(C)C)c4)c(=O)oc3c2C)OC1(C)C (stereo partly drawn) -0.537%
COC(=O)[C@@H]1C[C@H]2CC[C@H](O)C[C@H]2N1Cc1ccc(N2CCN(C)CC2)cc1 -1.78%
COc1cc(OC)c2c(c1Cl)OC1(C2=O)C(O)=CC(=O)CC1C (stereo not drawn) -1.66%
CCOc1cc(S(=O)(=O)NC2CC(C)(C)NC(C)(C)C2)ccc1F -0.319%
CC(C)C(=O)N1CCN(CCN=CC2=C(O)CC(c3ccco3)CC2=O)CC1 (stereo not drawn) -3.14%
CC(=O)c1c(C)n(-c2ccc(N(C)C)cc2)c2ccc(OCC(N)=O)cc12 0.0847%
O=C(NCc1ccco1)c1cc(-c2cccnc2)nc2ccc(Cl)cc12 -1.35%
CCCc1nc2c(C)cc(-c3nc4ccccc4n3C)cc2n1Cc1ccc(-c2ccccc2C(=O)O)cc1 -5.24%
O=C(O)c1ccc(Cl)c(S(=O)(=O)Nc2ccccc2Cl)c1 -0.369%
COc1ccc(CC(=O)Nc2nc3n(n2)C(c2ccccc2)CC(=O)N3)cc1OC (stereo not drawn) 0.956%
C/C(=N\O)C1(C)N(O)C(C)(C)C(c2ccc(Br)cc2)=[N+]1[O-] (stereo not drawn) 0.703%
CC(C)CN1CCc2nc(-c3ccccc3)c3c(c2C1)COC(C)C3 (stereo not drawn) -0.41% [at 11.5 µM]
COc1ccccc1C(=O)C(O)c1ccccc1OC (stereo not drawn) -0.715%
C=CC(=O)c1ccc2ccccc2c1 -1.45%
CC(C)=CCC/C(C)=C/CC/C(C)=C/CC/C(C)=C/CO 0.242%
CN(CCOc1ccc(CC2SC(=O)NC2=O)cc1)c1ccccn1 (stereo not drawn) 1.57%
c1ccc2cc3[nH]c(CN4CCCCC4)nc3cc2c1 0.392%
Cc1ccccc1Nc1nnc(C)c(=O)[nH]1 -0.782%
CCC1=C(OC(=O)N(CC)CC)N2C(=O)OC(=NCCc3c[nH]c4ccccc34)[C@]2(C)[C@H]2C1=CC[C@H]1C(=O)N(CC)C(=O)[C@H]12 -2.47%
O=C(O)CC(C(=O)O)C(CC(=O)O)C(=O)O (stereo not drawn) 0.506%
CCNC(=O)CCc1nc(-c2ccc(C(C)(C)C)cc2)no1 -1.09%
CC1(C)C=CC(=O)[C@]2(C)C1CC(=O)[C@]1(C)C2CC[C@@]2(C)C(c3ccoc3)OC(=O)C3OC321 (stereo partly drawn) -0.171%
O=C(COc1ncnc2ccccc12)NC(=O)NCc1ccccc1 -0.802%
